Data as given in PubChem BioAssay (Tox21).
Several values for one entry are separate records, joined by “and”; a condition that tells them apart may be missing. Equal values may be shown once. Inconclusive results are not listed. Entries that show only a call come without a potency. Some compounds were tested as several samples or in several runs, with calls that do not always agree. Activity calls are given as the source filed them. Unless noted, the call rests on the fitted dose curve; in most records, active means well fitted curve in the direction sought with a large enough effect in the repeat runs; inconclusive means weak or mixed curves; inactive means no such curve, though single readings can be large; an effect the other way counts as inactive or inconclusive.

Legend:
[1] = qHTS assay to test for compound auto fluorescence at 535 nm (green) in HEK293 cells (AID 720680)
[2] = qHTS assay to test for compound auto fluorescence at 460 nm (blue) in HEK293 cell free culture (AID 720681)
Outline: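 Test compounds were pinned into cell-free culture medium (DMEM with 10% FBS) and fluorescence was read directly at Ex/Em 405/460 nm. Signals were expressed as fluorescence equivalents of triamterene, with DMSO vehicle as control.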

[3] = qHTS assay to test for compound auto fluorescence at 535 nm (green) in HEK293 cell free culture (AID 720682)
Outline: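 Read-out: 485/535 nm fluorescence intensity, calibrated against fluorescein. Medium only (DMEM + 10% FBS, no cells); test compound or DMSO vehicle added by pintool before plate reading.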

[4] = qHTS assay to test for compound auto fluorescence at 590 nm (red) in HEK293 cell free culture (AID 720683)
Outline: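 Tox21 10K library compounds were pinned into cell-free DMEM with 10% FBS and fluorescence was read at excitation 540 nm. Activity is expressed as Rose Bengal sodium equivalency.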

[5] = qHTS assay to test for compound auto fluorescence at 590 nm (red) in HepG2 cell free culture (AID 720684)
Outline: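 Measured in medium alone (MEM containing 10% FBS) following pintool addition of compound; emission at 590 nm with 540 nm excitation, referenced to Rose Bengal sodium.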

[6] = qHTS assay to test for compound auto fluorescence at 460 nm (blue) in HepG2 cell free culture (AID 720685)
Outline: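 Compound (23 nL) or DMSO pinned into cell-free MEM with 10% FBS; blue fluorescence read at 405/460 nm excitation/emission, expressed as auto-fluorescence equivalency to triamterene.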

[7] = qHTS assay to test for compound auto fluorescence at 535 nm (green) in HepG2 cell free culture (AID 720686)
[8] = qHTS assay to test for compound auto fluorescence at 460 nm (blue) in HepG2 cells (AID 720687)
Outline: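 Cells (2,000/well in MEM with 10% FBS) attached overnight at 37 C, then were exposed to compound or DMSO for 1 hr at 37 C, 5% CO2. Fluorescence read at Ex/Em 405/460 nm, expressed as triamterene-equivalent signal.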

[9] = target: Glucocorticoid receptor (Homo sapiens) (UniProt P04150); assay: qHTS assay to identify small molecule antagonists of the glucocorticoid receptor (GR) signaling pathway (AID 720692; active means well fitted inhibition curve with a large enough effect in the signal ratio in the repeat runs, not every such curve was filed as active; the % refers to the signal ratio; further: potency means the concentration at half of the fitted maximal effect)
Outline: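 Inhibition of glucocorticoid signalling is measured in HeLa cells with a GRE-controlled beta-lactamase reporter; cells are co-treated with compound and 5 nM dexamethasone (final) for 18 h before FRET substrate readout.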

[10] = qHTS assay to identify small molecule antagonists of the glucocorticoid receptor (GR) signaling pathway - cell viability counter screen (AID 720693); further: nearly all actives have a fitted effect of over 55% in size; further: potency means the concentration at half of the fitted maximal effect
[11] = qHTS assay for identifying genotoxic compounds that show differential cytotoxicity against isogenic chicken DT40 cell lines with known DNA damage response pathways - wild type cell line (AID 743012); further: nearly all actives have a fitted effect of over 60% in size; further: potency means the concentration at half of the fitted maximal effect
Outline: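 First, wild type DT40 cells were plated at 300 per well and equilibrated about 0.5 h at 37 C/5% CO2. Next, compounds in DMSO were added and exposure lasted 40 h. Finally, CellTiter-Glo was added for 30 min at room temperature and luminescence recorded.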

[12] = qHTS assay for identifying genotoxic compounds that show differential cytotoxicity against isogenic chicken DT40 cell lines with known DNA damage response pathways - Rev3 mutant cell line (AID 743014); further: nearly all actives have a fitted effect of over 55% in size; further: potency means the concentration at half of the fitted maximal effect
[13] = qHTS assay for identifying genotoxic compounds that show differential cytotoxicity against isogenic chicken DT40 cell lines with known DNA damage response pathways - Rad54/Ku70 mutant cell line (AID 743015); further: nearly all actives have a fitted effect of over 60% in size; further: potency means the concentration at half of the fitted maximal effect
[14] = qHTS assay to identify small molecule antagonists of the androgen receptor (AR) signaling pathway - cell viability counter screen (AID 743033; further: nearly all actives have a fitted effect of over 45% in size; further: potency means the concentration at half of the fitted maximal effect)
[15] = qHTS assay to identify small molecule antagonists of the androgen receptor (AR) signaling pathway using the MDA cell line - cell viability counter screen (AID 743041; further: nearly all actives have a fitted effect of over 45% in size; further: potency means the concentration at half of the fitted maximal effect)
Outline: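 Viability counter screen run alongside the AR antagonist reporter: cells seeded 5 h before compound, R1881 added, 16 h incubation at 37C without CO2, fluorescent CellTiter-Fluor signal quantified.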

[16] = target: Glucocorticoid receptor (Homo sapiens) (UniProt P04150); assay: qHTS assay to identify small molecule agonists of the glucocorticoid receptor (GR) signaling pathway (AID 720691; active means well fitted activation curve with a large enough effect in the signal ratio in the repeat runs, not every such curve was filed as active; the % refers to the signal ratio)
Outline: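 qHTS in GR-bla HeLa cells: 4 h settling at 37 C/5% CO2, 18 h compound incubation at 37 C, 2 h LiveBLAzer B/G FRET substrate at room temperature, fluorescence intensity measured.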

[17] = target: Androgen receptor (Homo sapiens) (UniProt P10275); assay: qHTS assay to identify small molecule antagonists of the androgen receptor (AR) signaling pathway (AID 743035; active means well fitted inhibition curve with a large enough effect in the signal ratio in the repeat runs, not every such curve was filed as active; the % refers to the signal ratio; further: potency means the concentration at half of the fitted maximal effect)
Outline: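 Beta-lactamase FRET read (2 h RT incubation with LiveBLAzer B/G) following 16 h of compound plus R1881 treatment of AR-UAS-bla HEK293 cells, which had been pre-incubated 4 h at 37C.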

[18] = target: Androgen receptor (Homo sapiens) (UniProt P10275); assay: qHTS assay to identify small molecule agonists of the androgen receptor (AR) signaling pathway (AID 743036; active means well fitted activation curve with a large enough effect in the signal ratio in the repeat runs, with a control signal flat, not every such curve was filed as active; the % refers to the signal ratio)
Outline: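 HEK293 cells stably carrying a UAS-driven beta-lactamase reporter (GeneBLAzer AR-UAS-bla-GripTite) were plated at 2,000 cells/well, rested 4 h at 37C, then exposed to compounds in DMSO for 16 h. LiveBLAzer B/G FRET substrate was added for 2 h at room temperature; fluorescence read.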

[19] = target: Androgen receptor (Homo sapiens) (UniProt P10275); assay: qHTS assay to identify small molecule agonists of the androgen receptor (AR) signaling pathway using the MDA cell line (AID 743040; further: nearly all actives have a fitted effect of over 20% in size); conditions: MDA-kb2 AR-luc cells, MMTV luciferase, 16 h, stronger effect = higher value
Outline: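 Luminescence from ONE-Glo, read after 30 min at room temperature, reflects MMTV-driven luciferase in MDA-kb2 cells (AR- and GR-responsive). Treatment lasted 16 h at 37C, 0% CO2.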

[20] = target: Androgen receptor (Homo sapiens) (UniProt P10275); assay: qHTS assay to identify small molecule antagonists of the androgen receptor (AR) signaling pathway using the MDA cell line (AID 743042; further: nearly all actives have a fitted effect of over 55% in size; further: potency means the concentration at half of the fitted maximal effect)
Outline: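 MDA-kb2 cells (human breast carcinoma, stably carrying an MMTV-luciferase reporter responsive to AR and GR) were plated at 3,000 cells/well and preincubated 5 hr at 37C, then given compound plus R1881 agonist for 16 h. ONE-Glo luminescence was read.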

Sequence of Androgen receptor (Homo sapiens) (P10275 whole entry, looked up): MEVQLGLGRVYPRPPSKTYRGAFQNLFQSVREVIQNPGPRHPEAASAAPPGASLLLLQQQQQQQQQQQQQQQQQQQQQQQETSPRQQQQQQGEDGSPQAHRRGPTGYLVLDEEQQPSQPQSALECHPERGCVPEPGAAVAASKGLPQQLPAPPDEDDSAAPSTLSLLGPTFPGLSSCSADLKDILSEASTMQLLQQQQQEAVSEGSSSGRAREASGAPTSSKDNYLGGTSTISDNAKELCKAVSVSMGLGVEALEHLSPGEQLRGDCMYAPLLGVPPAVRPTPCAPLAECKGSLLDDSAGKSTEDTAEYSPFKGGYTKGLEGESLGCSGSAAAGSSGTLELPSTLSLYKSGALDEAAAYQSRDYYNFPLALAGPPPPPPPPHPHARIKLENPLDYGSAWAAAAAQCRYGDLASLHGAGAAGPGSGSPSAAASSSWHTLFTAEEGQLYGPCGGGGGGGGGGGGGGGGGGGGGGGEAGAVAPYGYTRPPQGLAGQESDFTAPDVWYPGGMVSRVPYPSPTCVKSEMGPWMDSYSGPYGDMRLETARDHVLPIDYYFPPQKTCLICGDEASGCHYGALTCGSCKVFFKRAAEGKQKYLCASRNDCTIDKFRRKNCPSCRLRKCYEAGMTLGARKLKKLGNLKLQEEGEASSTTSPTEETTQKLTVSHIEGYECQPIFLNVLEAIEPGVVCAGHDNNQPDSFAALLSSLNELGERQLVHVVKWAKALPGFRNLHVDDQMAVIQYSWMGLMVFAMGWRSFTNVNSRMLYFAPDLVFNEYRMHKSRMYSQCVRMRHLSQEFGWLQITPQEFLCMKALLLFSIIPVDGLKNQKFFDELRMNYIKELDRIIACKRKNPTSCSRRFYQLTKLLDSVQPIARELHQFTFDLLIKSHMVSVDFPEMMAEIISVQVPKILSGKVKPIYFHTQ
Sequence of Glucocorticoid receptor (Homo sapiens) (P04150 whole entry, looked up): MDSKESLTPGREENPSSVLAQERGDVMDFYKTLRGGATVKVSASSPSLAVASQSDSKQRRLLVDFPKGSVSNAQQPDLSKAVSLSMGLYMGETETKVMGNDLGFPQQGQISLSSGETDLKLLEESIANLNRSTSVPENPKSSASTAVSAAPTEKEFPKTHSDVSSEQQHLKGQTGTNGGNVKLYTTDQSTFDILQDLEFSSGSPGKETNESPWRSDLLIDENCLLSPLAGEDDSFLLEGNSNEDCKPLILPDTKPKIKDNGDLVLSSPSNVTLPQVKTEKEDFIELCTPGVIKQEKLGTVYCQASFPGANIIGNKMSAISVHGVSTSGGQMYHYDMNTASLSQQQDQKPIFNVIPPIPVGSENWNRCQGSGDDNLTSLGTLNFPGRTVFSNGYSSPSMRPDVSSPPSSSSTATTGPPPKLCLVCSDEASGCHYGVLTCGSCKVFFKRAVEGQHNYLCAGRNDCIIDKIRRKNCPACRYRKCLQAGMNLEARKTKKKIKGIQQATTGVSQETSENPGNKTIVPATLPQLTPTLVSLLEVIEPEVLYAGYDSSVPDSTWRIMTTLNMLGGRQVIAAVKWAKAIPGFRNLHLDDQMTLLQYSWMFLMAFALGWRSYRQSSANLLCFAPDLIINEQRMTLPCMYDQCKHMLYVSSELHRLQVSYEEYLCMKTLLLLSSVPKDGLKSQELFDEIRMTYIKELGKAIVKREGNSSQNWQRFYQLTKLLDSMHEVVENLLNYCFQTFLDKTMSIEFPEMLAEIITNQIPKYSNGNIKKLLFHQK

CC(O)CN(CC(C)O)CC(C)O (stereo not given)
outcome [1]: inactive
Potency [2]: inactive
outcome [3]: inactive
outcome [4]: inactive
outcome [5]: inactive
Potency [6]: inactive
outcome [7]: inactive
Potency [8]: inactive
Potency [9]: inactive
Potency [10]: inactive
Potency [11]: inactive
Potency [12]: inactive
Potency [13]: inactive
Potency [14]: inactive
Potency [15]: inactive

Cc1ccc(N=CN(C)C=Nc2ccc(C)cc2C)c(C)c1
outcome [1]: inactive
Potency [2]: inactive
outcome [3]: inactive
outcome [4]: inactive
outcome [5]: inactive
Potency [6]: inactive
outcome [7]: inactive
Potency [8]: inactive
Potency [9]: inactive
Potency [10]: inactive
Potency [11]: inactive and 30.6 µM (active)
Potency [12]: inactive and 38.5 µM (active)
Potency [13]: inactive and 30.6 µM (active)
Potency [14]: inactive
Potency [15]: inactive

C=CC(Cl)CCl (stereo not given)
outcome [1]: inactive
Potency [2]: inactive
outcome [3]: inactive
outcome [4]: inactive
outcome [5]: inactive
Potency [6]: inactive
outcome [7]: inactive
Potency [8]: inactive
outcome [16]: inactive
Potency [9]: inactive
Potency [10]: inactive
Potency [11]: inactive
Potency [12]: inactive
Potency [13]: inactive
Potency [14]: inactive
Potency [17]: inactive
Potency [18]: inactive
activity change ([19]; at 95 µM (top of the series)): -0.5% (inactive) and 0.488% (inactive)
Potency [15]: inactive
Potency [20]: inactive

C[N+](C)(C)CC(=O)[O-]
outcome [1]: inactive
Potency [2]: inactive
outcome [3]: inactive
outcome [4]: inactive
outcome [5]: inactive
Potency [6]: inactive
outcome [7]: inactive
Potency [8]: inactive
Potency [10]: inactive
Potency [11]: inactive
Potency [12]: inactive
Potency [13]: inactive
Potency [14]: inactive
Potency [15]: inactive

CCOP(=O)(O)OCC (tested in a mixture with another compound)
outcome [1]: inactive
Potency [2]: inactive
outcome [3]: inactive
outcome [4]: inactive
outcome [5]: inactive
Potency [6]: inactive
outcome [7]: inactive
Potency [8]: inactive
Potency [10]: 17.2 µM (active)
Potency [11]: inactive and 96.1 nM (active)
Potency [12]: inactive and 85.6 nM (active)
Potency [13]: inactive and 96.1 nM (active)
Potency [14]: inactive and 17.2 µM (active)

CCC[CH2][Sn]([Cl])([CH2]CCC)[CH2]CCC
outcome [1]: inactive
Potency [2]: inactive
outcome [3]: inactive
outcome [4]: inactive
outcome [5]: inactive
Potency [6]: inactive
outcome [7]: inactive
Potency [8]: inactive
Potency [10]: 1.1 µM (active)
Potency [11]: 546 nM (active) and 486 nM (active)
Potency [12]: 434 nM (active) and 344 nM (active)
Potency [13]: 487 nM (active) and 386 nM (active)
Potency [14]: 618 nM (active) and 1.1 µM (active)
Potency [15]: 1.22 µM (active) and 2.17 µM (active)

COP(=S)(OC)Oc1ccc(S(=O)(=O)N(C)C)cc1
outcome [1]: inactive
Potency [2]: inactive
outcome [3]: inactive
outcome [4]: inactive
outcome [5]: inactive
Potency [6]: inactive
outcome [7]: inactive
Potency [8]: inactive
outcome [16]: inactive
Potency [10]: inactive
Potency [11]: 19.3 µM (active)
Potency [12]: inactive and 24.3 µM (active)
Potency [13]: inactive and 34.4 µM (active)
Potency [14]: inactive
Potency [17]: inactive
Potency [18]: inactive
activity change ([19]; at 70.3 µM (top of the series)): -0.992% (inactive) and -9.46% (inactive)
Potency [15]: inactive
Potency [20]: inactive and 61.1 µM (active)

N#Cc1nn(-c2c(Cl)cc(C(F)(F)F)cc2Cl)c(N)c1S(=O)C(F)(F)F (stereo not given)
outcome [1]: inactive
Potency [2]: inactive
outcome [3]: inactive
outcome [4]: inactive
outcome [5]: inactive
Potency [6]: inactive
outcome [7]: inactive
Potency [10]: inactive
Potency [11]: 8.41 µM (active) and 2.75 µM (active)
Potency [12]: 10.6 µM (active) and 3.88 µM (active)
Potency [13]: 9.44 µM (active) and 1.94 µM (active)
Potency [14]: 15.6 µM (active)
Potency [17]: 23.9 µM (active)
Potency [18]: inactive
activity change ([19]; at 70.3 µM (top of the series)): -9.74% (inactive)
activity change ([19]; at 95 µM (top of the series)): -12% (inactive)
Potency [20]: 17.3 µM (active)

CC1(C)Cc2cccc(O)c2O1
outcome [1]: inactive
Potency [2]: inactive
outcome [3]: inactive
outcome [4]: inactive
outcome [5]: inactive
Potency [6]: inactive
outcome [7]: inactive
Potency [8]: inactive
Potency [10]: inactive
Potency [11]: inactive
Potency [12]: inactive
Potency [13]: inactive
Potency [14]: inactive
Potency [15]: inactive

COP(=S)(OC)Oc1ccc(Sc2ccc(OP(=S)(OC)OC)cc2)cc1
outcome [1]: inactive
Potency [2]: inactive
outcome [3]: inactive
outcome [4]: inactive
outcome [5]: inactive
Potency [6]: inactive
outcome [7]: inactive
Potency [8]: inactive
Potency [10]: inactive
Potency [11]: 29.8 µM (active) and 68.6 µM (active)
Potency [17]: 54.9 µM (active)
Potency [18]: inactive
activity change ([19]; at 70.3 µM (top of the series)): -9.3% (inactive) and -9.83% (inactive)
Potency [15]: inactive
Potency [20]: 61.1 µM (active)

CN(C)P(=O)(N(C)C)N(C)C
outcome [1]: inactive
Potency [2]: inactive
outcome [3]: inactive
outcome [4]: inactive
outcome [5]: inactive
Potency [6]: inactive
outcome [7]: inactive
Potency [8]: inactive
Potency [10]: inactive
Potency [11]: inactive
Potency [12]: inactive
Potency [13]: inactive
Potency [14]: inactive
Potency [15]: inactive

CC(C)(c1ccc(OCC2CO2)cc1)c1ccc(OCC2CO2)cc1 (stereo not given)
outcome [1]: inactive
Potency [2]: inactive
outcome [3]: inactive
outcome [4]: inactive
outcome [5]: inactive
Potency [6]: inactive
outcome [7]: inactive
Potency [8]: inactive
outcome [16]: inactive
Potency [9]: 49 µM (active)
Potency [10]: inactive
Potency [11]: 24.3 µM (active)
Potency [12]: 2.47 µM (active) and 3.06 µM (active)
Potency [13]: 55.2 µM (active) and 27.3 µM (active)
Potency [14]: inactive
Potency [17]: inactive
Potency [18]: inactive
activity change ([19]; at 70.3 µM (top of the series)): -0.897% (inactive)
activity change ([19]; at 95 µM (top of the series)): -0.522% (inactive)
Potency [15]: inactive
Potency [20]: inactive

CNC(=O)CSP(=S)(OC)OC
outcome [1]: inactive
Potency [2]: inactive
outcome [3]: inactive
outcome [4]: inactive
outcome [5]: inactive
Potency [6]: inactive
outcome [7]: inactive
Potency [8]: inactive
Potency [10]: inactive
Potency [11]: inactive
Potency [12]: inactive
Potency [13]: inactive
Potency [14]: inactive
Potency [15]: inactive
